# Test results as given in PubChem BioAssay (Tox21).
# Records with an inconclusive call do not appear. Where a call stands in place of a potency, no number is given. Values without a mark were called inactive. The source made the active and inactive calls. Unless noted, the call rests on the fitted dose curve; in most records, active means well fitted curve in the direction sought with a large enough effect in the repeat runs; inconclusive means weak or mixed curves; inactive means no such curve, though single readings can be large; an effect the other way counts as inactive or inconclusive.
# Assays:
# [1] = qHTS assay to identify small molecule agonists of the peroxisome proliferator-activated receptor delta (PPARd) signaling pathway - cell viability counter screen (AID 743211); further: nearly all actives have a fitted effect of over 55% in size
# Outline: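 In the same wells used for beta-lactamase reporter measurement, cytotoxicity is scored by CellTiter-Glo. HEK293H PPARd-bla cells receive compound for 17 h at 37C following a 5 h settling period.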
# [2] = qHTS assay to identify small molecule antagonists of the peroxisome proliferator-activated receptor delta (PPARd) signaling pathway - cell viability counter screen (AID 743213); further: nearly all actives have a fitted effect of over 50% in size
# Outline: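 HEK293H PPARd UAS-bla cells, 5 h pre-incubation, compound + L165041 300 nM final, 17 h 37 C; B/G FRET substrate 2 h RT; then CellTiter-Glo 30 min RT, luminescence.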
# [3] = molecular target: Peroxisome proliferator-activated receptor delta (Homo sapiens) (UniProt Q03181); assay: qHTS assay to identify small molecule antagonists of the peroxisome proliferator-activated receptor delta (PPARd) signaling pathway (AID 743215; active means well fitted inhibition curve with a large enough effect in the signal ratio in the repeat runs, not every such curve was filed as active; the % refers to the signal ratio;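 further: cells stimulated with agonist L165041 at 300 nM final during compound exposure; series mostly up to about 62 µM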)
# Outline: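 Read-out is beta-lactamase FRET fluorescence, measured 2 h after substrate addition at room temperature. Beforehand, UAS-bla HEK293H cells carrying the PPARd reporter were exposed to compounds with L165041 at 300 nM final for 17 h at 37 C.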
# [4] = qHTS assay to identify small molecule agonists of the farnesoid-X-receptor (FXR) signaling pathway - cell viability counter screen (AID 743218); further: nearly all actives have a fitted effect of over 45% in size
# Outline: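 HEK 293T FXR-bla cells; 5 h pre-incubation, 16 h compound exposure at 37 C; LiveBLAzer substrate 2 h RT, then CellTiter-Glo 30 min RT, luminescence.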
# [5] = qHTS assay to identify small molecule antagonists of the farnesoid-X-receptor (FXR) signaling pathway - cell viability counter screen (AID 743221; active means well fitted cell-killing curve with a large enough effect in the repeat runs, not every such curve was filed as active; further: nearly all actives have a fitted effect of over 50% in size)
# Outline: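 Here viability was scored by luminescence after CellTiter-Glo addition to wells already read for beta-lactamase. Prior treatment: compound plus CDCA (50 uM final), 16 h, 37 C, HEK 293T FXR-bla cells.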
# [6] = molecular target: Vitamin D3 receptor (Homo sapiens) (UniProt P11473); assay: qHTS assay to identify small molecule agonists of the vitamin D receptor (VDR) signaling pathway (AID 743222; calls by dose curve)
# Outline: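 VDR-bla cells, 2,000/well; 4 h preincubation 37C; cpd (DMSO) 16 h; LiveBLAzer B/G substrate 2 h RT; fluorescence intensity read.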
# [7] = molecular target: Vitamin D3 receptor (Homo sapiens) (UniProt P11473); assay: qHTS assay to identify small molecule antagonists of the vitamin D receptor (VDR) signaling pathway (AID 743223; active means well fitted inhibition curve with a large enough effect in the signal ratio in the repeat runs, not every such curve was filed as active; the % refers to the signal ratio)
# Outline: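 Inhibition of agonist-driven VDR signalling is scored in VDR-bla cells: 3 nM final 1alpha,25-dihydroxyvitamin D3 plus compound, 16 h at 37C, then beta-lactamase detection by FRET substrate fluorescence after 2 h.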
# [8] = qHTS assay to identify small molecule agonists of the vitamin D receptor (VDR) signaling pathway - cell viability counter screen (AID 743224); further: nearly all actives have a fitted effect of over 50% in size; further: potency means the concentration at half of the fitted maximal effect
# Outline: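 Luminescence from CellTiter-Glo, read after 30 min at room temperature, reports viability of VDR-bla cells treated with compounds for 16 h at 37C in the wells used for the beta-lactamase FRET read.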
# [9] = qHTS assay to identify small molecule antagonists of the vitamin D receptor (VDR) signaling pathway - cell viability counter screen (AID 743225); further: nearly all actives have a fitted effect of over 50% in size
# Outline: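 Compounds were pinned onto VDR-bla HEK 293T cells together with 1-alpha,25-dihydroxyvitamin D3 at 3 nM final. After 16 h at 37C and 5% CO2 plus the reporter readout, cell viability was measured by CellTiter-Glo luminescence (30 min, room temperature).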
# [10] = qHTS assay to identify small molecule agonists of the NFkB signaling pathway - cell viability counter screen (AID 1159515; calls by dose curve; further: nearly all actives have a fitted effect of over 55% in size; further: potency means the concentration at half of the fitted maximal effect)
# Outline: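 Luminescence from CellTiter-Glo (30 min, room temperature) gives viability, measured in the same wells as the beta-lactamase reporter read. Cells were NFkB-bla ME-180, 2,000 per well, treated 5 hr with compounds.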
# [11] = qHTS assay to identify small molecule agonists of the endoplasmic reticulum stress response signaling pathway (AID 1159516; active means well fitted activation curve with a large enough effect in the signal ratio in the repeat runs, not every such curve was filed as active; the % refers to the signal ratio)
# Outline: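 Read-out is beta-lactamase cleavage of a FRET substrate (405 nm excitation; 460 and 530 nm emissions) in ESRE-bla HeLa cells after a 5 hr compound exposure at 37 C. Substrate incubation ran 2 hr at room temperature.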
# [12] = qHTS assay to identify small molecule antagonists of the retinoid-related orphan receptor gamma (ROR-gamma) signaling pathway - cell viability counter screen (AID 1159520); further: nearly all actives have a fitted effect of over 50% in size; further: potency means the concentration at half of the fitted maximal effect
# Outline: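 Tet-on ROR gamma CHO cells (1,000/well) were plated 4 hr, given compounds in DMSO for 2 hr at 37 C, then induced with 1 uM final doxycycline for 16 hr. Viability was read as ATP by CellTiter-Glo luminescence after 30 min.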
# [13] = molecular target: Nuclear receptor ROR-gamma (Homo sapiens) (UniProt P51449); assay: qHTS assay to identify small molecule antagonists of the retinoid-related orphan receptor gamma (ROR-gamma) signaling pathway (AID 1159521; further: nearly all actives have a fitted effect of over 50% in size; further: potency means the concentration at half of the fitted maximal effect;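 on activity change, negative = inhibition: CHO cells with doxycycline inducible ROR-gamma driving an RORE luciferase reporter; top concentration of the series differs between compounds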)
# Outline: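 Test compounds were applied to Tet-on RORγ CHO cells 2 h ahead of doxycycline hyclate (1 uM final). Luciferase reporter activity was quantified by luminescence after 16 h at 37 C and 5% CO2.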
# [14] = qHTS assay to identify small molecule agonists of the AP-1 signaling pathway - cell viability counter screen (AID 1159525; calls by dose curve; further: nearly all actives have a fitted effect of over 55% in size; further: potency means the concentration at half of the fitted maximal effect)
# Outline: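 ME-180 AP-1-bla, 2500 cells/well, Opti-MEM + 0.5% dialyzed FBS; overnight 37 °C; cpd 15-pt titration, 5 h 37 °C; CellTiter-Glo 30 min RT; luminescence read; normalised to TOAB and DMSO controls.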
# [15] = qHTS assay to identify small molecule agonists of the AP-1 signaling pathway (AID 1159526; calls by dose curve; further: potency means the concentration at half of the fitted maximal effect)
# [16] = molecular target: Retinoic acid receptor RXR-alpha (Homo sapiens) (UniProt P19793); assay: qHTS assay to identify small molecule agonists of the RXR signaling pathway (AID 1159527; calls by dose curve; further: nearly all actives have a fitted effect of over 35% in size)
# Outline: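 Using 9-cis retinoic acid as the reference agonist, chemicals were tested in HEK 293T cells […] for 16 hr; substrate loading lasted 2 hr at room temperature.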
# [17] = molecular target: Peroxisome proliferator-activated receptor delta (Homo sapiens) (UniProt Q03181); assay: qHTS assay to identify small molecule agonists of the peroxisome proliferator-activated receptor delta (PPARd) signaling pathway (AID 743212; calls by dose curve)
# Outline: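 GeneBLAzer PPARd UAS-bla HEK293H cells (beta-lactamase reporter under UAS control), plated and rested 5 h at 37 C, then exposed to compounds in DMSO at 37 C; LiveBLAzer B/G FRET substrate added, 2 h room temperature, fluorescence read.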
# [18] = molecular target: Bile acid receptor (Homo sapiens) (UniProt Q96RI1); assay: qHTS assay to identify small molecule antagonists of the farnesoid-X-receptor (FXR) signaling pathway (AID 743217; active means well fitted inhibition curve with a large enough effect in the signal ratio in the repeat runs, not every such curve was filed as active; the % refers to the signal ratio)
# Outline: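 HEK 293T FXR-UAS-bla, 5000 cells/well; compound + CDCA 50 uM final; 16 h, 37 °C; B/G FRET substrate 2 h RT; fluorescence.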
# [19] = molecular target: Bile acid receptor (Homo sapiens) (UniProt Q96RI1); assay: qHTS assay to identify small molecule agonists of the farnesoid-X-receptor (FXR) signaling pathway (AID 743220; active means well fitted activation curve with a large enough effect in the signal ratio in the repeat runs, not every such curve was filed as active; the % refers to the signal ratio)
# Outline: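 Beta-lactamase reporter under UAS control in GeneBLAzer FXR HEK 293T cells (5000/well) measured with LiveBLAzer FRET substrate after 2 h at room temperature. Compound exposure lasted 16 h at 37C.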
# Vitamin D3 receptor (Homo sapiens), sequence (P11473 whole entry, looked up): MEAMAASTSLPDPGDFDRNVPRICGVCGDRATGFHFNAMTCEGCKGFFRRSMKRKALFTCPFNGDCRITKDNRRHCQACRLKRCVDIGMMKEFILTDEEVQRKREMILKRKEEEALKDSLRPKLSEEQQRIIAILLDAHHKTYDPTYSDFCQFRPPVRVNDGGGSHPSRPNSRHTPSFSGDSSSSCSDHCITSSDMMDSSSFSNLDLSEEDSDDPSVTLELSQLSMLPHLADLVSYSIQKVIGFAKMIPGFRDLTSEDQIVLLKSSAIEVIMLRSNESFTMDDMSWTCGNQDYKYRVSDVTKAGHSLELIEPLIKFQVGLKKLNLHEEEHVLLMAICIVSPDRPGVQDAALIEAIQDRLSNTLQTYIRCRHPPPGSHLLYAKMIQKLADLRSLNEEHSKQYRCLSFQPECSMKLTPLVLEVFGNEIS
# Peroxisome proliferator-activated receptor delta (Homo sapiens), sequence (Q03181 whole entry, looked up): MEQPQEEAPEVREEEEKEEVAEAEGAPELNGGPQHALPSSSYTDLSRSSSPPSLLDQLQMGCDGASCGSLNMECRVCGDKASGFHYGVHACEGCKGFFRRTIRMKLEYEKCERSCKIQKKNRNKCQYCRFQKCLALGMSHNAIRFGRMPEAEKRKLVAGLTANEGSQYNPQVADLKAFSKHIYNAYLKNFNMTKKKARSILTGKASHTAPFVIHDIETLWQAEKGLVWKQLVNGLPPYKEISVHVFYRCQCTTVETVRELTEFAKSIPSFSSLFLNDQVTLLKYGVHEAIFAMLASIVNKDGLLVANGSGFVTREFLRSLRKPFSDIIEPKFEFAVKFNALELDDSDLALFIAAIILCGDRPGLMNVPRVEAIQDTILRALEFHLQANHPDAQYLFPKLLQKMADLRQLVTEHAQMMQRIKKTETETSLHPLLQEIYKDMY
# Bile acid receptor (Homo sapiens), sequence (Q96RI1 whole entry, looked up): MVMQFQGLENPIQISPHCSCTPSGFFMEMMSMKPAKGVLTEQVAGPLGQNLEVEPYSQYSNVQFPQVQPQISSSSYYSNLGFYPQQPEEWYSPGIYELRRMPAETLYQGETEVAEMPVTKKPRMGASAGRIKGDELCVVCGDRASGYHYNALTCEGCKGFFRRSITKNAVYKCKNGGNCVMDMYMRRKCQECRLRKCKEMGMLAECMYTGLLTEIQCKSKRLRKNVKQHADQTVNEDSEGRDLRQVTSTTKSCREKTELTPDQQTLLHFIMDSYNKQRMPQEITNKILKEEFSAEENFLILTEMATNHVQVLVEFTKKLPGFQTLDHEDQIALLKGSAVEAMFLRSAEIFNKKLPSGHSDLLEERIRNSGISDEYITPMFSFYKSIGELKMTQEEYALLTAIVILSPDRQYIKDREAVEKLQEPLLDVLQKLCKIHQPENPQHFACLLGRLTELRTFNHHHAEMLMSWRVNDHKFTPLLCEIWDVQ
# Retinoic acid receptor RXR-alpha (Homo sapiens), sequence (P19793 whole entry, looked up): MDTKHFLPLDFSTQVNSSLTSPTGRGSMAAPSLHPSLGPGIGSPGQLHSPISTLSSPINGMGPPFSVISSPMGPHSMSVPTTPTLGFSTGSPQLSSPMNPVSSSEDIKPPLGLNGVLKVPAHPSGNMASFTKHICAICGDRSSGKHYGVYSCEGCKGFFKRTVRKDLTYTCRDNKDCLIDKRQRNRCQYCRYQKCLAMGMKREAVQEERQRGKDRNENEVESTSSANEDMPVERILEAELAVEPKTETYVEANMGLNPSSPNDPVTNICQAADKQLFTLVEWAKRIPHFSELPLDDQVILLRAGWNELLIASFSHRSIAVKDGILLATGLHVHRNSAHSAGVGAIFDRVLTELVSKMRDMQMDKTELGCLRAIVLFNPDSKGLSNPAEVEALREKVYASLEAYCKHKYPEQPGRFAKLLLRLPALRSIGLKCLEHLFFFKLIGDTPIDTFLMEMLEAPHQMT
compound,measurement,setting,value
CCc1cccc(CC)c1NC(=O)CN(CC(=O)O)CC(=O)O,Potency,[1],inactive
same,Potency,[2],inactive
same,Potency,[3],inactive
same,Potency,[4],inactive
same,Potency,[5],inactive
same,Potency,[6],inactive
same,Potency,[7],inactive
same,Potency,[8],inactive
same,Potency,[9],inactive
same,Potency,[10],inactive
same,Potency,[11],inactive
same,Potency,[12],inactive
same,Potency,[13],inactive
same,Potency,[14],inactive
same,Potency,[15],inactive
same,Potency,[16],inactive
CCC(CC)C(C)CCOC(C)=O (stereo not given),Potency,[17],inactive
same,Potency,[2],inactive
same,Potency,[3],inactive
same,Potency,[5],inactive
same,Potency,[6],inactive
same,Potency,[7],inactive
same,Potency,[8],inactive
same,Potency,[9],inactive
same,Potency,[10],inactive
same,Potency,[11],inactive
same,Potency,[12],inactive
same,Potency,[13],inactive
same,Potency,[14],inactive
same,Potency,[15],inactive
same,Potency,[16],inactive
C=CCCC(=O)/C=C/C1C(C)=CCCC1(C)C (stereo not given),Potency,[1],inactive
same,Potency,[17],inactive
same,Potency,[4],inactive
same,Potency,[5],inactive
same,Potency,[6],inactive
same,Potency,[7],inactive
same,Potency,[8],inactive
same,Potency,[9],inactive
same,Potency,[10],inactive
same,Potency,[11],inactive
same,Potency,[12],inactive
same,Potency,[14],inactive
same,Potency,[15],inactive
same,Potency,[16],inactive
CC/C=C\CCCCCO,Potency,[1],inactive
same,Potency,[17],inactive
same,Potency,[2],inactive
same,Potency,[3],inactive
same,Potency,[4],inactive
same,Potency,[5],inactive
same,Potency,[6],inactive
same,Potency,[7],inactive
same,Potency,[8],inactive
same,Potency,[9],inactive
same,Potency,[10],inactive
same,Potency,[11],inactive
same,Potency,[12],inactive
same,Potency,[13],inactive
same,Potency,[14],inactive
same,Potency,[15],inactive
S=c1nccc[nH]1,Potency,[1],inactive
same,Potency,[17],inactive
same,Potency,[2],inactive
same,Potency,[3],inactive
same,Potency,[18],inactive
same,Potency,[4],inactive
same,Potency,[19],inactive
same,Potency,[5],inactive
same,Potency,[8],inactive
same,Potency,[9],inactive
same,Potency,[10],inactive
same,Potency,[11],inactive
same,Potency,[12],inactive
same,Potency,[14],inactive
same,Potency,[15],49.1 µM (active)
same,Potency,[16],inactive
C=C(C)C(=O)OCCCCCCCCCC,Potency,[5],inactive
same,Potency,[7],inactive
same,Potency,[8],44 µM (active)
same,Potency,[9],inactive
same,Potency,[10],inactive
same,Potency,[11],inactive
same,Potency,[12],inactive
same,Potency,[13],inactive
same,Potency,[14],inactive
CC(C)Cn1cnc2c(N)nc3ccccc3c21,Potency,[1],inactive
same,Potency,[2],inactive
same,Potency,[3],inactive
same,Potency,[18],inactive
same,Potency,[4],inactive
same,Potency,[19],inactive
same,Potency,[5],inactive
same,Potency,[6],inactive
same,Potency,[7],inactive
same,Potency,[8],inactive
same,Potency,[9],inactive
same,Potency,[10],inactive
same,Potency,[11],inactive
same,"activity, negative = cytotoxicity",[12],-2.84% [at 19 µM]
same,"activity change, negative = inhibition",[13],5.43% [at 19 µM]
same,"viability change, negative = cytotoxic",[14],9.4% [at 15.8 µM]
same,activation,[16],13.7% [at 15.8 µM]
O=C(O)c1cc(O)c2ccccc2c1O,Potency,[18],inactive
same,Potency,[5],inactive
same,Potency,[8],38.9 µM (active)
same,Potency,[10],21.9 µM (active)
same,Potency,[11],inactive
same,Potency,[12],17.2 µM (active)
same,Potency,[13],13.7 µM (active)
same,Potency,[14],4.9 µM (active)
CC(C)(C)C1CCC(=O)CC1,Potency,[17],inactive
same,Potency,[4],inactive
same,Potency,[5],inactive
same,Potency,[6],inactive
same,Potency,[7],inactive
same,Potency,[8],49 µM (active)
same,Potency,[9],inactive
same,Potency,[10],54.9 µM (active)
same,Potency,[11],inactive
same,Potency,[12],inactive
same,Potency,[13],inactive
same,Potency,[14],inactive
CC(C)(C)NSc1nc2ccccc2s1,Potency,[1],inactive
same,Potency,[17],inactive
same,Potency,[2],inactive
same,Potency,[3],inactive
same,Potency,[5],inactive
same,Potency,[6],inactive
same,Potency,[8],inactive
same,Potency,[9],inactive
same,Potency,[10],inactive
same,Potency,[11],inactive
same,Potency,[12],inactive
same,Potency,[13],inactive
same,Potency,[14],inactive
O=C1CCc2cc(OCCCCc3nnnn3C3CCCCC3)ccc2N1,Potency,[1],inactive
same,Potency,[3],inactive
same,Potency,[18],inactive
same,Potency,[4],inactive
same,Potency,[5],inactive
same,Potency,[7],inactive
same,Potency,[8],inactive
same,Potency,[9],inactive
same,Potency,[10],inactive
same,Potency,[11],inactive
same,Potency,[12],inactive
same,Potency,[13],inactive
same,Potency,[14],inactive
same,Potency,[15],inactive
